Experimental data published in PubChem BioAssay (Tox21).
Inconclusive results are not listed. A call without a number means that no potency is given here. Values without a mark were called inactive. Calls of active or inactive are those of the source. Unless noted, calls come from the whole dose curve; as a rule, active = well fitted curve in the direction sought with a large enough effect in the repeat runs; inconclusive = weak or mixed curves; inactive = no such curve, though single readings can be large; an effect the other way counts as inactive or inconclusive.

Experiments:
[1] = qHTS assay to identify small molecule antagonists of the estrogen related receptor (ERR) signaling pathway from Tox21 library - cell viability counter screen (AID 1224834); note: nearly all actives have a fitted effect of over 30% in size; note: potency is the fitted concentration of half-maximal effect
Outline: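 Seeded ERR cells were rested 6 h at 37 C/5% CO2 before compounds, positive and negative controls or DMSO were added. Incubation continued for 17.5 h, and viability was then quantified by CellTiter-Fluor fluorescence.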

[2] = qHTS assay to identify small molecule agonists of the constitutive androstane receptor (CAR) signaling pathway - cell viability counter screen (AID 1224836); note: series mostly up to about 92 µM; nearly all actives have a fitted effect of over 45% in size
Outline: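 Double-stable HepG2 hepatoma cells (hCAR plus CYP2B6-2.2kb) are treated for 23 h at 37 C with test compounds in 15-point concentration series. PK11195 at 0.75 uM final is co-added. Cell viability is quantified by CellTiter-Fluor.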

[3] = qHTS assay to identify small molecule antagonists of the constitutive androstane receptor (CAR) signaling pathway - cell viability counter screen (AID 1224837); note: series mostly up to about 92 µM; nearly all actives have a fitted effect of over 45% in size
Outline: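 To flag cytotoxic false antagonists, HepG2 hCAR/CYP2B6-2.2kb cells were treated 23 hr with 15-concentration compound series and 50 nM CITCO at 37 C/5% CO2; CellTiter-Fluor fluorescence was the measured end point.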

[4] = biological target: Nuclear receptor subfamily 1 group I member 3 (Homo sapiens) (UniProt Q14994); assay: qHTS assay to identify small molecule antagonists of the constitutive androstane receptor (CAR) signaling pathway (AID 1224838);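 note: HepG2 cells stably expressing hCAR with CYP2B6 luciferase reporter stimulated by CITCO; nearly all actives have a fitted effect of over 40% in size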; note: potency is the fitted concentration of half-maximal effect
Sequence of Nuclear receptor subfamily 1 group I member 3 (Homo sapiens) (Q14994 whole entry, looked up): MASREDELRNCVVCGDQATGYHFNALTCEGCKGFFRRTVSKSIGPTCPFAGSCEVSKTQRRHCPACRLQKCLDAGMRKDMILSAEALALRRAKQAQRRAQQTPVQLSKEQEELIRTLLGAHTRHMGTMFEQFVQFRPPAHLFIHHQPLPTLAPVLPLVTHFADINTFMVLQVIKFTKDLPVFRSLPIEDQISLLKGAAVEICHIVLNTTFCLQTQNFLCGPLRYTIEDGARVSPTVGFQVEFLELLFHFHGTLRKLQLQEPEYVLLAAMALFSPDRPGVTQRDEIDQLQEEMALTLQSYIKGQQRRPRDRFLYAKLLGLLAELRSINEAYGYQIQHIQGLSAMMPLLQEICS
Outline: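 Human hepatoma HepG2 cells expressing hCAR and a CYP2B6 promoter (2.2 kb) luciferase construct; compound titration (15 points) with 50 nM CITCO final, 24 h at 37 C/5% CO2; luminescence via ONE-Glo after 30 min at room temperature.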

[5] = biological target: Nuclear receptor subfamily 1 group I member 3 (Homo sapiens) (UniProt Q14994); assay: qHTS assay to identify small molecule agonists of the constitutive androstane receptor (CAR) signaling pathway (AID 1224839); note: nearly all actives have a fitted effect of over 15% in size; note: potency is the fitted concentration of half-maximal effect
Outline: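 Readout: firefly luciferase luminescence via ONE-Glo. System: HepG2 double-stable for hCAR and CYP2B6-2.2kb. Conditions: 15-point compound titration, PK11195 at 0.75 uM final, 24 h incubation.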

[6] = biological target: Thyrotropin receptor (Homo sapiens) (UniProt P16473); assay: qHTS assay to identify small molecule agonists of the thyroid stimulating hormone receptor (TSHR) signaling pathway (AID 1224843; calls by dose curve; note: nearly all actives have a fitted effect of over 45% in size; note: potency is the fitted concentration of half-maximal effect)
Sequence of Thyrotropin receptor (Homo sapiens) (P16473 whole entry, looked up): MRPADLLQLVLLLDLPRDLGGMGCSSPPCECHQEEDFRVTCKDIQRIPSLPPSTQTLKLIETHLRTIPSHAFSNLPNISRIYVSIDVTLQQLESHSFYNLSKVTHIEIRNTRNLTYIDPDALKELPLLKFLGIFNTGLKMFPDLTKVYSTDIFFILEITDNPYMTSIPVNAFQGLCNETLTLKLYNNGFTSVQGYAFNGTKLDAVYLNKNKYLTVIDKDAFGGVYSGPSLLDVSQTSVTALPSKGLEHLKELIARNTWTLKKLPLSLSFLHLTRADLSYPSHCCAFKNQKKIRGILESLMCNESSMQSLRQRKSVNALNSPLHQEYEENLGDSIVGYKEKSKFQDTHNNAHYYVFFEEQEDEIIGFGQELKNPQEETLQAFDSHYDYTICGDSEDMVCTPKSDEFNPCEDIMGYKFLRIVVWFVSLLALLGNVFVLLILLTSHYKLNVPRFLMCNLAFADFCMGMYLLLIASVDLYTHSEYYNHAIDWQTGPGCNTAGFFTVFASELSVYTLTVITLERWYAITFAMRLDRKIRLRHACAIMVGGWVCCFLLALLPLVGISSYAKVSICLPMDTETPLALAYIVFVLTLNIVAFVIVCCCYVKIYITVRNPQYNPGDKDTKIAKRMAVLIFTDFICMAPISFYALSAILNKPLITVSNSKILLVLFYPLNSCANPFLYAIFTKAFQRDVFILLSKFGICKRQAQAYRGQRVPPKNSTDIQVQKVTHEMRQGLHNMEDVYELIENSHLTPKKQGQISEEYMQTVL
Outline: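 Agonist-mode screen: TSHR HEK293 cells received test chemicals for half an hour at room temperature, then HTRF cAMP detection reagents for one hour prior to fluorescence measurement. Each chemical ran as a 15-concentration series, triplicated.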

[7] = biological target: Luciferin 4-monooxygenase (Photinus pyralis) (UniProt P08659); assay: qHTS assay to identify small molecule inhibitors of firefly luciferase (AID 1224835); note: nearly all actives have a fitted effect of over 25% in size; note: potency is the fitted concentration of half-maximal effect
Sequence of Luciferin 4-monooxygenase (Photinus pyralis) (P08659 whole entry, looked up): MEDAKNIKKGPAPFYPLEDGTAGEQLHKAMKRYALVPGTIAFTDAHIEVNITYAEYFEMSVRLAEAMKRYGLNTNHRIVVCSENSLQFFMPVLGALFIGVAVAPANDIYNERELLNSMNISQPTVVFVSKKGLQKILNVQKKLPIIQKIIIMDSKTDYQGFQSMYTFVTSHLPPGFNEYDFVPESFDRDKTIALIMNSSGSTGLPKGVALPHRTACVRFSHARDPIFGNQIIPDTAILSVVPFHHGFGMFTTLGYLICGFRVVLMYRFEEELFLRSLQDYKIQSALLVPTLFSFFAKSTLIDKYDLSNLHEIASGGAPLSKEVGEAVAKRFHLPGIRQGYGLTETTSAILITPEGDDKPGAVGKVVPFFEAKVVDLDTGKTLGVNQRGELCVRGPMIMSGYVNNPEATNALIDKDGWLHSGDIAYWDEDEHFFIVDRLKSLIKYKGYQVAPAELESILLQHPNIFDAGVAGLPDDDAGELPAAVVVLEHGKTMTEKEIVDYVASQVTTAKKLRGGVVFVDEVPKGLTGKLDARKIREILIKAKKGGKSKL
Outline: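 Biochemical qHTS: compounds run as interplate titrations against purified firefly enzyme, with D-luciferin and ATP each at its KM concentration. Light output recorded by CCD imaging.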

[8] = qHTS assay to identify small molecule antagonists of the estrogen related receptor signaling pathway with the pleiotropic PPARgamma coactivator (PGC) from Tox21 10K library (AID 1224841; call rule not given here; note: actives are mostly falling curves and most rising ones were filed inactive; nearly all actives have a fitted effect of over 50% in size; note: potency is the fitted concentration of half-maximal effect)
Outline: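 Test chemicals dissolved in DMSO were applied to pre-incubated (6 h) PGC/ERR cells at 2,000 cells/well for an 18 h, 37 C treatment; reporter luminescence was then read using One-Glo.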

[9] = qHTS assay to identify small molecule agonists of the estrogen related receptor signaling pathway with the pleiotropic PPARgamma coactivator (PGC) from Tox21 10K library (AID 1224842); note: nearly all actives have a fitted effect of over 15% in size; note: potency is the fitted concentration of half-maximal effect
Outline: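 PGC/ERR reporter cell line, 2,000 cells per well, incubated 6 h at 37 C before 23 nL compound in DMSO was added. After 18 h at 37 C, One-Glo luminescence read following 30 min at room temperature.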

[10] = qHTS assay to identify small molecule antagonists of the estrogen related receptor signaling pathway with the pleiotropic PPARgamma coactivator (PGC) from Tox21 10K library - cell viability counter screen (AID 1224840; active = well fitted cell-killing curve with a large enough effect in the repeat runs, not every such curve was filed as active; note: nearly all actives have a fitted effect of over 40% in size)
Outline: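 Seeded PGC/ERR cells (2,000/well, 6 h, 37 C/5% CO2) get compound by pin tool; 17.5 h incubation at 37 C; CellTiter-Fluor added, 30 min, fluorescence measured.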

## CCC(C)O (stereo not drawn)
[1]
  Potency: inactive
[2]
  Potency: inactive
[3]
  Potency: inactive
[4]
  Potency: inactive
[5]
  Potency: inactive
[6]
  Potency: inactive

## COc1cc(C(=O)OCCCN2CCCN(CCCOC(=O)c3cc(OC)c(OC)c(OC)c3)CC2)cc(OC)c1OC
[1]
  Potency: 23.7 µM (active)
[7]
  Potency: inactive
[5]
  Potency: inactive
[8]
  Potency: inactive
[9]
  Potency: inactive

## C=CC(=O)OCCOc1ccccc1
[1]
  Potency: inactive
[2]
  Potency: inactive
[3]
  Potency: inactive
[8]
  Potency: inactive
[9]
  Potency: 68.5 µM (active)
[6]
  Potency: inactive

## Brc1c2ccccc2cc2ccccc12
[1]
  Potency: inactive
[3]
  Potency: inactive
[4]
  Potency: inactive
[5]
  Potency: 55 µM (active)
[10]
  Potency: inactive

## ClCCOCCOCCCl
[1]
  Potency: inactive
[7]
  Potency: inactive
[10]
  Potency: inactive
[8]
  Potency: inactive
[9]
  Potency: inactive
[6]
  Potency: inactive

## CCCCO
[1]
  Potency: inactive
[3]
  Potency: inactive
[10]
  Potency: inactive

## CCc1cc(C2=C(C(=O)O)N(c3ccccc3C(F)(F)F)S(=O)(=O)c3ccccc32)cc2c1OCO2
[1]
  Potency: 7.61 µM (active)
[7]
  Potency: inactive
[5]
  Potency: inactive
[8]
  Potency: 30.3 µM (active)
[9]
  Potency: inactive

## O=C(Cl)c1cc(C(=O)Cl)cc(C(=O)Cl)c1
[1]
  Potency: inactive
[3]
  Potency: inactive
[10]
  Potency: inactive
[6]
  Potency: inactive

## O[C@@H](COc1cccc2ncccc12)CN1CCN(C2c3ccccc3[C@@H]3[C@H](c4ccccc42)C3(F)F)CC1 (stereo partly drawn)
[1]
  Potency: 9.44 µM (active)
[7]
  Potency: inactive
[5]
  Potency: inactive
[6]
  Potency: 11.9 µM (active)

## O=C(O)C(S)C(S)C(=O)O (stereo not drawn)
[1]
  Potency: inactive
[2]
  Potency: inactive
[3]
  Potency: inactive
[5]
  Potency: inactive
[10]
  Potency: inactive
[6]
  Potency: inactive

## CC(=O)[O][Al][O]C(C)=O
[1]
  Potency: inactive
[3]
  Potency: inactive
[10]
  Potency: inactive
[8]
  Potency: inactive
[9]
  Potency: inactive

## S=C([S-])NCCNC(=S)[S-].[Mn+2]
[1]
  Potency: inactive
[7]
  Potency: 12.6 µM (active)
[10]
  Potency: inactive
[6]
  Potency: inactive

## C[C@@H](c1ncncc1F)C(O)(Cn1cncn1)c1ccc(F)cc1F (stereo partly drawn)
[1]
  Potency: inactive
[7]
  Potency: inactive
[8]
  Potency: inactive
[9]
  Potency: inactive
[6]
  Potency: inactive

## Cc1nn(C)c(Oc2ccccc2)c1/C=N/OCc1ccc(C(=O)OC(C)(C)C)cc1
[1]
  Potency: inactive
[7]
  Potency: inactive
[10]
  Potency: inactive
[9]
  Potency: inactive

## CC(C)O.CC(C)O.CCOC(=O)/C=C(\C)O.CCOC(=O)/C=C(\C)O.[Ti]
[1]
  Potency: inactive
[2]
  Potency: inactive
[3]
  Potency: inactive
[10]
  Potency: inactive

## CCN(CC)c1ccc(C(=C2C=CC(=[N+](CC)CC)C=C2)c2cc(S(=O)(=O)O)ccc2S(=O)(=O)[O-])cc1
[1]
  Potency: 29.8 µM (active)
[7]
  Potency: 12.3 µM (active)
[4]
  Potency: 11.9 µM (active)
[5]
  Potency: inactive
[8]
  Potency: 11.9 µM (active)
[9]
  Potency: inactive

## Nc1ncn([C@H]2C[C@H](O)[C@@H](CO)O2)c(=O)n1
[1]
  Potency: inactive
[2]
  Potency: inactive
[4]
  Potency: inactive
[5]
  Potency: inactive
[10]
  Potency: inactive
